Screens (PubChem BioAssay)
In the library only some 10% were active in any assay of this set; here they are far more common.
GLS inhibitor = blocks human kidney-isoform glutaminase activity; GLS enzymatic activity, qHTS titration; Potency, µM (series often up to 45.5 µM), without a hit: at the top dose activity change, negative = inhibition, actives largely listed as inhibitors; 410,000 compounds, 0.21% hits; further: on the % scale 0 is the no-effect control and ±100 the full control effect
Target sequence (O94925 whole entry, looked up, canonical isoform): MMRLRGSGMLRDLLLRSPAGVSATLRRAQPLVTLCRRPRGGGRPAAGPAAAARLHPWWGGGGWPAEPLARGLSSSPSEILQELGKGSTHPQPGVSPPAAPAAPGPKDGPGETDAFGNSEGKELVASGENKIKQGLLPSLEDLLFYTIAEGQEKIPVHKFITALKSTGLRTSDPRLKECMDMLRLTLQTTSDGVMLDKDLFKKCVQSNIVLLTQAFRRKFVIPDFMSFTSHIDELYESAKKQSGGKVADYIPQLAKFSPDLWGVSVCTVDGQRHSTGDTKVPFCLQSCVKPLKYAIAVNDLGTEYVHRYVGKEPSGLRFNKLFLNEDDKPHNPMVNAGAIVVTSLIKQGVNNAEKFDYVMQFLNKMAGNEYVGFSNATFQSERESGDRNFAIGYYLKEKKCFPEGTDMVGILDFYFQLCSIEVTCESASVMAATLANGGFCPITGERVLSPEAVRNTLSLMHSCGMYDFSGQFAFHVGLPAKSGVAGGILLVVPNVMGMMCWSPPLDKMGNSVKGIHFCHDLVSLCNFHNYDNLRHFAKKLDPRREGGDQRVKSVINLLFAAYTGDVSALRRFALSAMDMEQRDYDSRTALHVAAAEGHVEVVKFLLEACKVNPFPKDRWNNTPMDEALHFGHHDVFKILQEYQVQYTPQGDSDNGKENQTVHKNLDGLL
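Human kidney-isoform GLS in 45 mM KH2PO4 pH 8.2, 0.02% Tween-20, with compound, started with 1mM L-Glutamine (added stock). Glutamate oxidase/HRP/Amplex red coupled fluorescence read at start and after 30 min at RT.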
JMJD2A Tudor inh = blocks the human JMJD2A Tudor domain; O75164; AlphaScreen JMJD2A-Tudor / H3K4me3 peptide binding; Potency, µM (titrated, usually from 114 µM), inactives show top-dose activity change, negative = inhibition, most hits filed as inhibitors; 390,000 compounds, 4.4% hits; AID 504339; further: on the % scale 0 is the no-effect control and ±100 the full control effect; nearly all actives have a fitted effect of over 50% in size
HP1b chromo inh = inhibitors of HP1-beta chromodomain binding to methylated histone tails | P83916 | Potency, µM (doses to about 114 µM), inactives show top-dose activity change, negative = inhibition, hits mostly inhibitors | 390,000 compounds, 0.56% hits | AlphaScreen HP1-beta / biotin-H3K9me3 peptide binding | AID 540317; further: nearly all actives have a fitted effect of over 70% in size
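AlphaScreen: HP1-beta (50 nM) preformed 30 min with biotin-H3(1-18)K9me3 peptide (50 nM) in PBS pH 7.4, 0.01% Tween-20. Compound added for 30 min at RT, then streptavidin donor/nickel chelate acceptor beads (10 ug/mL) for 30 min.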
G9a inh = G9a (human) methyltransferase inhibition | G9a H3K9 monomethylation, AlphaScreen, 2 h | Potency, µM (highest dose often 102 µM), for the others: at the highest dose activity, negative = inhibition, usual class: inhibitors | 350,000 compounds, 8.8% hits | AID 504332; further: on the % scale 0 is the no-effect control and ±100 the full control effect; nearly all actives have a fitted effect of over 75% in size
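Methyltransferase reactions run at room temperature for 2 h (20 nM enzyme, 500 nM biotin-H3K9 peptide, 20 uM SAM) after a 15 min compound preincubation; product detected by AlphaScreen beads and anti-H3K9me1 antibody.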
BAZ2B block = BAZ2B (human) inhibition. AlphaScreen BAZ2B-H3K14Ac peptide displacement. Potency, µM (top dose mostly 114 µM), without a hit: at the highest dose activity change, negative = inhibition, usual class: inhibitors. 360,000 compounds, 4.4% hits. AID 504333. Q9UIF8; further: on the % scale 0 is the no-effect control and ±100 the full control effect; nearly all actives have a fitted effect of over 60% in size
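Protein-peptide AlphaScreen: BAZ2B 50 nM, b-H3K14Ac 50 nM, 1x PBS pH 7.4 + 0.01% Tween-20. Preincubation 30 min RT; cpd 30 min RT (top 110 uM); beads 20 min RT, light-protected.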
Numbers without * were called inactive; ? = inconclusive; . = no result shown; [ ] = remark or other dose. The call rests on the fitted dose curve; in most records, active means well fitted curve in the direction sought with a large enough effect; inconclusive means small, poorly fitted or top-dose-only effect, or another doubt; inactive means no such curve, though single readings can be large; an effect the other way counts as inactive or inconclusive. Potency means the concentration at half of the fitted maximal effect.

SMILES	GLS inhibitor	JMJD2A Tudor inh	HP1b chromo inh	G9a inh	BAZ2B block
O=C(O)c1ccc(/C=N/Nc2nnnn2-c2ccccc2)cc1	-19.0%	-9.8%	48.7%	14.5%[59 µM]	5.8%
CC(=O)Nc1nc(-c2ccc3c(c2)CCN3C(=O)C2CC2)c(C)s1	3.3%	-13.0%	1.1%	?	-29.0%
COc1ccc(NC(=O)N2CCN(c3nc(-c4cccc(OC)c4)cs3)CC2)cc1	17.0%	-29.1%	-2.3%	12.6µM*	?
O=c1c2ccccc2cnn1Cc1ccc(Cl)c(Cl)c1	-9.2%	51.8%	61.2%	19.9%	65.9%
Cc1ccc(CN2C(=O)C3CCCN3c3ccc(S(=O)(=O)N4CCOCC4)cc32)cc1 (centres undefined)	.	.	.	12.6µM*	-5.6%
Cc1cc(C)c(S(=O)(=O)NCC(=O)NCc2cc(=O)n(C)c(=O)n2C)c(C)c1	2.5%	-10.7%	48.7%	40.6%[59 µM]	-9.7%
Cc1c(Cl)cccc1NS(=O)(=O)c1cc2c(cc1Cl)CCC(=O)N2	.	-9.2%	.	.	.
COC(=O)CCCN1C(=O)NC(c2ccc(-c3ccccc3)cc2)C(C(=O)OCc2ccccc2)=C1C (centres undefined)	2.2%	-17.4%	8.9%	.	.
O=C(NC[C@@H]1CCCO1)c1cccc2c1C(=O)c1ccc(Cl)cc1S2(=O)=O	0.3%	-27.3%	21.3%	6.4%[0.501 µM]	5.7%
COc1cc(/C=N\Nc2nc(-c3ccc(C)cc3)c(NC(C)=O)s2)ccc1O	-17.2%	-27.2%[11.4 µM]	28.2µM*	-120.4%[59 µM]	39.8µM*
CCOC(=O)C(=NC(C)CC)NNc1ccc(Br)cc1 (centres undefined)	9.8%	?	-11.0%	12.6µM*	?
CSc1nccn1C(=O)c1ccccc1[N+](=O)[O-]	6.3%	35.5µM*	9.9%	35.5µM*	-30.5%
COc1cccc(NC=C2C(=O)OC(C)(C)OC2=O)c1	0.6%	-3.8%	18.9%	22.0%	0.1%
COc1ccc(N2CCN(C(=O)CSc3ncnc4scc(-c5ccc(C)cc5)c34)CC2)cc1	8.9%	?	?	.	.
COc1cccc(Cn2c(=O)c(C)nc3cnc(N(C)C)nc32)c1	.	.	.	-2.1%[0.501 µM]	.
COc1cc(-c2nnc3n(CCc4ccccc4)c(=O)c4ccccc4n23)cc(OC)c1OC	-8.7%	0.0%	15.7%	17.8µM*	7.3%
O=C(Nc1ccc(Cl)cc1F)C1CC(=O)N(Cc2ccco2)C1 (centres undefined)	2.1%	-13.1%	22.1%	56.2µM*	7.4%
COc1ccc2ccccc2c1CNCCCN1CCOCC1	8.2%	-6.8%	46.4%	-13.9%	-19.0%
O=C(NCCc1ccccc1F)C1CC(=O)N(c2ccc3c(c2)OCCO3)C1 (centres undefined)	-0.2%	.	.	.	.
COc1ccc(N2CCN(C(=O)CCCC(=O)c3ccccc3)CC2)cc1	31.1%	-22.1%	17.1%	-13.8%	?
Clc1ccc(OCCCCN2CCc3ccccc3C2)cc1	29.0%	18.2%	100.2%	.	6.3%
O=C(NCc1ccc(F)cc1)c1ccc2c(c1)nc1n2CCCCC1	-11.0%	-19.8%	23.8%[57 µM]	17.1%[59 µM]	10.4%
CCC(=O)OC1C2CC3=C4CC(=O)OC(c5ccoc5)[C@]4(C)CCC3[C@@](C)(C2=O)C(CC(=O)OC)C1(C)C (some centres undefined)	.	.	.	-23.6%[2.33 µM]	.
Cc1cc2c(=Cc3ccc(N(C)C)cc3)c3ccccc3n2[n+]1C	-9.9%	44.7µM*	31.6µM*	.	.
Cn1cnc(C(=O)N2CCc3ccccc3C2)c1C(=O)N1CCc2ccccc2C1	4.6%	15.8µM*	?	.	.
SMILES	GLS inhibitor	JMJD2A Tudor inh	HP1b chromo inh	G9a inh	BAZ2B block
COc1ccc(CNC(=O)C2CCCN2)cc1OC (centres undefined)	-0.8%	3.16µM*	79.4µM*	17.8µM*	44.7µM*
COc1ccc(OC)c(NC(=O)c2csnn2)c1	-5.2%	?	-11.7%	14.1µM*	?
COC(=O)[C@@]1(Cc2ccc(F)cc2)[C@H]2c3cc(C(=O)N4CCCC4)n(CCO)c3C[C@H]2CN1C(=O)c1ccccc1	13.8%	-23.4%	5.7%	?	?
CCCCN1C(=O)N(CCc2ccc(F)cc2)S(=O)(=O)c2cc(C(F)(F)F)ccc21	-4.5%	33.6%	88.0%	.	.
C=CCN1CC(C(=O)N(CCCN(C)C)C(=O)NCC)CC2c3cccc4[nH]cc(c34)CC21 (centres undefined)	43.6%	.	.	8.7%[12.7 µM]	.
COc1cccc(CNC(=O)CN2c3cccc4cccc(c34)S2(=O)=O)c1	1.1%	?	3.2%	?	50.1µM*
CCc1ccc(C(=O)NNc2ccc(C)c(Cl)c2)cc1	-33.1%	-29.9%	-10.2%	7.94µM*	-22.4%
CCCCc1ccc(-n2nc3cc(Cl)c(NC(=O)c4ccc(OC)cc4)cc3n2)cc1	3.0%	9.3%	26.6%	-3.5%[59 µM]	-11.5%
COC(=O)c1ccc(-c2ccc(OC)c(C3C4C=CCC(C)C4C(=O)N3Cc3ccccc3)c2)cc1 (centres undefined)	.	-24.8%	15.4%	.	.
O=C(CN1CCN(c2ccc([N+](=O)[O-])cc2)CC1)c1ccccc1	2.1%	?	-4.1%	7.08µM*	-25.7%
O=C(CC[C@H]1O[C@@H](n2ccc(=O)[nH]c2=O)[C@H](O)[C@@H]1O)N[C@@H](Cc1ccccc1)C(=O)NCc1ccccc1	8.2%	.	.	.	.
C/C(=C(/CCO)SS/C(CCO)=C(\C)N(C=O)Cc1cnc(C)nc1N)N(C=O)Cc1cnc(C)nc1N	6.6%	.	.	-27.4%[12.7 µM]	.
Cc1ccc2c(=O)cc(C(=O)Nc3sc4c(c3C(=O)NCC3CCCO3)CCCC4)oc2c1C (centres undefined)	2.7%	-22.9%	17.7%	-5.5%[59 µM]	1.5%
C[C@H]1C=C(C(=O)O)O[C@@H](OCc2ccc(CO)cc2)C1	2.6%	-8.7%	21.9%	.	.
CCOC(=O)/C=c1/s/c(=C/c2ccccc2OC)c(=O)n1CC(=O)N1CCOCC1	-6.2%	-20.8%	38.3%	.	.
S=c1[nH]nc(-c2ccccn2)n1/N=C/c1ccco1	-6.8%	7.08µM*	23.4%	.	8.91µM*
CCNCc1nc2cc(OC)c(OC)cc2c(=O)[nH]1	5.0%	-13.5%	33.3%	?	50.1µM*
CCN(CC)S(=O)(=O)c1ccc2c(c1)N(CC(=O)Nc1ccc(C)cc1C)C(=O)C1CCCN21 (centres undefined)	3.4%	-15.9%	50.4%	14.1µM*	-14.6%
COc1ccc(N2CCN(CC(=O)N3c4ccccc4CC3C)CC2)cc1 (centres undefined)	28.8%	2.82µM*	25.1µM*	8.91µM*	35.5µM*
Cc1cc(NC(=O)CCC(=O)N(CC(=O)NC2CCCC2)Cc2ccc3c(c2)OCO3)no1	-1.6%	-4.2%	16.2%	50.1µM*	-35.1%
CCCCN(CCCNC(=O)CN1N=C(c2ccc(C)cc2)CCC1=O)c1ccccc1	14.9%	39.8µM*	?	14.1µM*	20µM*
O=C(O)CSc1c2c(nc3cc(C(=O)Nc4ccc(F)c(Cl)c4)ccc13)CCC2	-10.2%	?	-1.5%	-32.8%[59 µM]	79.4µM*
C[n+]1ccccc1/C=C/c1ccc(C#N)cc1	1.9%	22.4µM*	?	6.9%[0.501 µM]	44.7µM*
COc1ccc(OC)c(NC(=S)Nc2ccccc2)c1	0.5%	-22.7%	15.6%	-49.4%	-33.3%
CS(=O)(=O)N1N=C(c2ccco2)CC1c1ccc(Br)cc1 (centres undefined)	-1.4%	-3.8%	45.8%	35.5µM*	-11.0%
Cc1cc(-c2n[nH]c(=S)n2/N=C/c2cccc([N+](=O)[O-])c2)n[nH]1	0.0%	7.94µM*	?	1.58µM*	-11.7%
CCC(=O)N1CCN(c2ccc(NC(=O)COc3ccc(C)cc3C)cc2)CC1	26.0%	-35.2%	-19.1%	?	?
CCOC(=O)c1ccc(NC(=O)C2=C(C)Nc3nc(SCc4ccc(Cl)cc4)nn3C2c2ccc(C)cc2)cc1 (centres undefined)	0.5%	9.2%	11.2%	7.4%[59 µM]	-0.3%
